Measured values from PubChem BioAssay (Tox21).
The source made the active and inactive calls. Calls follow the shape of the dose curve; as a rule, active = well fitted curve in the direction sought with a large enough effect in the repeat runs; inconclusive = weak or mixed curves; inactive = flat fitted curve, though single readings scatter.

Key:
[1] = qHTS assay to test for compound auto fluorescence at 535 nm (green) in HEK293 cells (AID 720680)
[2] = qHTS assay to test for compound auto fluorescence at 460 nm (blue) in HEK293 cell free culture (AID 720681)
How it was run: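 Test compounds were pinned into cell-free culture medium (DMEM with 10% FBS) and fluorescence was read directly at Ex/Em 405/460 nm. Signals were expressed as fluorescence equivalents of triamterene, with DMSO vehicle as control.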

[3] = qHTS assay to test for compound auto fluorescence at 535 nm (green) in HEK293 cell free culture (AID 720682)
How it was run: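 Green-channel intensity (Ex/Em 485/535 nm) was recorded from compound-treated wells containing only DMEM with 10% FBS. Fluorescein provided the equivalency standard.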

[4] = qHTS assay to test for compound auto fluorescence at 590 nm (red) in HEK293 cell free culture (AID 720683)
How it was run: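 Tox21 10K library compounds were pinned into cell-free DMEM with 10% FBS and fluorescence was read at excitation 540 nm. Activity is expressed as Rose Bengal sodium equivalency.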

[5] = qHTS assay to test for compound auto fluorescence at 590 nm (red) in HepG2 cell free culture (AID 720684)
How it was run: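 Red fluorescence (540 nm excitation, 590 nm emission) was measured after compound transfer into cell-free MEM supplemented with 10% FBS. Values are equivalencies against Rose Bengal sodium.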

[6] = qHTS assay to test for compound auto fluorescence at 460 nm (blue) in HepG2 cell free culture (AID 720685)
How it was run: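 Compound (23 nL) or DMSO pinned into cell-free MEM with 10% FBS; blue fluorescence read at 405/460 nm excitation/emission, expressed as auto-fluorescence equivalency to triamterene.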

[7] = qHTS assay to test for compound auto fluorescence at 535 nm (green) in HepG2 cell free culture (AID 720686)
[8] = qHTS assay to test for compound auto fluorescence at 460 nm (blue) in HepG2 cells (AID 720687)
How it was run: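 Cells (2,000/well in MEM with 10% FBS) attached overnight at 37 C, then were exposed to compound or DMSO for 1 hr at 37 C, 5% CO2. Fluorescence read at Ex/Em 405/460 nm, expressed as triamterene-equivalent signal.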
% is scaled to controls: 0 for no effect and ±100 for the full control effect.

COCc1ccc(COC)cc1
inactive: outcome [1] | Potency [2] | outcome [3] | outcome [4] | outcome [5] | Potency [6] | outcome [7] | Potency [8]

C/C=C1\C(=O)C[C@H]2[C@@H]3CCC4=CC(=O)CC[C@]4(C)[C@H]3CC[C@]12C
inactive: outcome [1] | Potency [2] | outcome [3] | outcome [4] | outcome [5] | Potency [6] | outcome [7]

N#CC1(O)CCCCC1
inactive: outcome [1] | Potency [2] | outcome [3] | outcome [4] | outcome [5] | Potency [6] | outcome [7] | Potency [8]

COc1cc(O)cc(O)c1
inactive: outcome [1] | Potency [2] | outcome [3] | outcome [4] | outcome [5] | Potency [6] | outcome [7] | Potency [8]

CCCc1ccc(N)cc1
inactive: outcome [1] | Potency [2] | outcome [3] | outcome [4] | outcome [5] | Potency [6] | outcome [7] | Potency [8]

O=[N+]([O-])c1ccc(Oc2ccc([N+](=O)[O-])cc2)cc1
inactive: outcome [1] | Potency [2] | outcome [3] | outcome [4] | outcome [5] | Potency [6] | outcome [7] | Potency [8]

CSc1nc(NC2CC2)nc(NC(C)(C)C)n1
inactive: outcome [1] | Potency [2] | outcome [3] | outcome [4] | outcome [5] | Potency [6] | outcome [7] | Potency [8]

C#CC(O)CCCCC (stereo unspecified)
inactive: outcome [1] | Potency [2] | outcome [3] | outcome [4] | outcome [5] | Potency [6] | outcome [7] | Potency [8]

c1ccc(SCCSc2ccccc2)cc1
inactive: outcome [1] | Potency [2] | outcome [3] | outcome [4] | outcome [5] | Potency [6] | outcome [7] | Potency [8]

Nc1nc2c(ncn2CCC(CO)CO)c(=O)[nH]1
inactive: outcome [1] | Potency [2] | outcome [3] | outcome [4] | outcome [5] | Potency [6] | outcome [7]

CCCCCC[C@@H](CCC)C(=O)O
inactive: outcome [1] | Potency [2] | outcome [3] | outcome [4] | outcome [5] | Potency [6] | outcome [7] | Potency [8]

Cn1cnc2c(=O)[nH]c(N)nc21
inactive: outcome [1] | Potency [2] | outcome [3] | outcome [4] | outcome [5] | Potency [6] | outcome [7] | Potency [8]

Cc1ccccc1C(=O)O
inactive: outcome [1] | Potency [2] | outcome [3] | outcome [4] | outcome [5] | Potency [6] | outcome [7] | Potency [8]

CC(C)c1cccc(C(C)C)c1N
inactive: outcome [1] | Potency [2] | outcome [3] | outcome [4] | outcome [5] | Potency [6]

CC(C)c1cccc(O)c1
inactive: outcome [1] | Potency [2] | outcome [3] | outcome [4] | outcome [5] | Potency [6] | outcome [7]

OC/C=C/c1ccccc1
inactive: outcome [1] | Potency [2] | outcome [3] | outcome [4] | outcome [5] | Potency [6] | outcome [7]

NCCNC(=O)c1ccc(Cl)cn1
inactive: outcome [1] | Potency [2] | outcome [3] | outcome [4] | outcome [5] | Potency [6] | outcome [7]

N[C@@H](CS)C(=O)O
inactive: outcome [1] | Potency [2] | outcome [3] | outcome [4] | outcome [5] | Potency [6] | outcome [7] | Potency [8]

Cc1ncc(CSSCc2cnc(C)c(O)c2CO)c(CO)c1O
inactive: outcome [1] | Potency [2] | outcome [3] | outcome [4] | outcome [5] | Potency [6] | outcome [7]

c1ccc(CCCc2ccccn2)cc1
inactive: outcome [1] | Potency [2] | outcome [3] | outcome [4] | outcome [5] | Potency [6] | outcome [7]

N#CCN(CC#N)CCN(CC#N)CC#N
inactive: outcome [1] | Potency [2] | outcome [3] | outcome [4] | outcome [5] | Potency [6] | outcome [7] | Potency [8]

C=CC(=O)OCCCCCC
inactive: outcome [1] | Potency [2] | outcome [3] | outcome [4] | outcome [5] | Potency [6] | outcome [7] | Potency [8]

Cc1ccccc1Br
inactive: outcome [1] | Potency [2] | outcome [3] | outcome [4] | outcome [5] | Potency [6] | outcome [7] | Potency [8]

O=C(O)/C=C/c1ccc(Cn2ccnc2)cc1
inactive: fluorescence, % of fluorescein [1] -0.0116% [at 18.6 µM] | fluorescence, % of fluorescent control [2] 0.209% [at 18.6 µM] | activity change [3] 0.0066% [at 18.6 µM] | fluorescence, % of fluorescent control [4] -0.0715% [at 18.6 µM] | fluorescence, % of Rose Bengal [5] -0.307% [at 18.6 µM] | fluorescence, % of fluorescent control [6] -0.0401% [at 18.6 µM] | fluorescence, % of fluorescein control [7] -0.0119% [at 18.6 µM] | fluorescence, % of fluorescent control [8] 0.143% [at 18.6 µM]

CCCCCCC(=O)OCC
inactive: outcome [1] | Potency [2] | outcome [3] | outcome [4] | outcome [5] | Potency [6] | outcome [7]

CC(C)N1C(=O)c2ccccc2C1=O
inactive: outcome [1] | Potency [2] | outcome [3] | outcome [4] | outcome [5] | Potency [6] | outcome [7]

C=C(C)C1CC=C(C)C(O)C1 (stereo unspecified)
inactive: outcome [1] | Potency [2] | outcome [3] | outcome [4] | outcome [5] | Potency [6] | outcome [7] | Potency [8]

C1COCCO1
inactive: outcome [1] | Potency [2] | outcome [3] | outcome [4] | outcome [5] | Potency [6] | outcome [7] | Potency [8]

CCCCCCCCCCC1CO1 (stereo unspecified)
inactive: outcome [1] | Potency [2] | outcome [3] | outcome [4] | outcome [5] | Potency [6] | outcome [7] | Potency [8]
